From PubChem BioAssay
Sampled rows, rich in hits. Any-hit rate of the full collection: about 1.4%.
PLAP act: PLAP enzyme activators, biochemical, luminescence, HTS; purified PLAP enzyme, luminescent substrate read-out; hits give high values; activation fold at 20 µM; hit rate 1.2% among 96,000; AID 696, 2007; in the data active means activation fold above about 2
HePTP inh: inhibitors of human HePTP phosphatase, primary screen, biochemical, absorbance, leukemia target | Tyrosine-protein phosphatase non-receptor type 7 (Homo sapiens), P35236 | recombinant HePTP phosphatase activity, OD absorbance | inhibition, % at 20 µM | hit rate 0.64% among 110,000 | AID 521, 2006; in the data active means inhibition above about 50%;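 further: plate controls were vehicle for no effect and reference inhibitor for full effect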
Cdc25B block: inhibitors of Cdc25B phosphatase catalytic domain, primary screen, biochemical, OMFP fluorescence; M-phase inducer phosphatase 2 (Homo sapiens), P30305; recombinant Cdc25B, OMFP fluorescence Ex485/Em525; hit rate 0.1% among 65,000; inhibition, %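 (compounds tested at 10 µM final in the well)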; in the data active means inhibition above about 50%
BAP1 inh: inhibitors of BAP1 deubiquitinase, primary screen, biochemical, Ub-AMC fluorescence, kinetic | hit rate 0.48% among 72,000 | Ubiquitin carboxyl-terminal hydrolase BAP1 (Homo sapiens), Q92560 | recombinant BAP1, Ub-AMC hydrolysis fluorescence kinetic; hits give low values | AID 436, 2006 | calls only at 20 µM;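 active means activity remaining at or below 50% of control, provided the compound also passes the data quality filters; inactive means the rest, including low values that fail the filters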;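 further: 100% = DMSO wells rate and 0% = substrate alone blank rate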
Target sequence (Q92560 whole entry, looked up): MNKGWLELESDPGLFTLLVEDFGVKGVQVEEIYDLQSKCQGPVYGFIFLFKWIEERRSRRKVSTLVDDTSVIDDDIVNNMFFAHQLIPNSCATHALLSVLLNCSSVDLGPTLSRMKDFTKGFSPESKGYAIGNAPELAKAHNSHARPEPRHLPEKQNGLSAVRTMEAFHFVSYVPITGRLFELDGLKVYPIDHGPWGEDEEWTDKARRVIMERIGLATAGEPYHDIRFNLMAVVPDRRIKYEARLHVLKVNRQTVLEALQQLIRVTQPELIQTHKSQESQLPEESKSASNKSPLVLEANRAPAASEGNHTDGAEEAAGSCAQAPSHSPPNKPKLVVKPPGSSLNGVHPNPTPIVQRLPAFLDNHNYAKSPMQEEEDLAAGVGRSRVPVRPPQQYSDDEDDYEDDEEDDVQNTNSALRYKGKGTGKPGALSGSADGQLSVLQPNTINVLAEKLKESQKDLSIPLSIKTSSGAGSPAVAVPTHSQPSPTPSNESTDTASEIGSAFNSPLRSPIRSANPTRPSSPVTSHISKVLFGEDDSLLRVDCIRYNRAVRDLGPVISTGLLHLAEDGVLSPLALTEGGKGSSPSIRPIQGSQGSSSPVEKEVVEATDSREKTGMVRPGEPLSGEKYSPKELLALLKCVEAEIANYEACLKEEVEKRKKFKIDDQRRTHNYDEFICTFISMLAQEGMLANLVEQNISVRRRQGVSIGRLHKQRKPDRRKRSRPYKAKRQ
MKP-1 inh: MKP-1 phosphatase inhibitors, primary screen, biochemical, in vitro; recombinant MKP-1, OMFP hydrolysis fluorescence; inhibition, %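 (compounds tested at a single concentration somewhere between 10 and 100 µM)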; hit rate 0.15% among 65,000; AID 374, 2006;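 active means inhibition above about 50%, limit read from the data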;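 further: 0% = DMSO max control wells and 100% = wells with enzyme stopped by NaOH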
An asterisk follows results filed as active; i = inactive; . = no result given; + = active, no number.

SMILES | PLAP act | HePTP inh | Cdc25B block | BAP1 inh | MKP-1 inh
CCOC(=O)CSc1nnc(CSc2nc3sc4c(c3c(=O)[nH]2)CCC4)n1-c1ccccc1 | 2* | . | . | . | .
Cn1cnnc1Sc1cc(N2CCOCC2)ccc1[N+](=O)[O-] | . | 2.9 | . | . | .
COc1ccc(OC)c(C2=C/C(=C/c3ccccc3[N+](=O)[O-])C(=O)O2)c1 | . | -12.7 | . | . | .
CCc1ccc(C(=O)CN(C#N)c2nc(C)cc(C)n2)cc1 | 2.7* | . | . | . | .
COC(=O)c1ccc(Nc2nnc(-c3ccc(C(=O)NCCO)cc3)c3ccccc23)cc1 | . | 0.2 | . | . | .
CC1=C(C(=O)OC2CCCC(C)C2)C(c2ccc(O)c([N+](=O)[O-])c2)NC(=O)N1 (stereo unspecified) | . | . | . | i | .
CCN(CC)CCCN1CC(O)=C(c2nc3ccccc3s2)C1=N | 2.2* | . | . | . | .
Cc1cccc(N2C(=O)CN=C2Nc2nc(C)cc(C)n2)c1 | 2.6* | . | . | . | .
CCOc1ccc(NC(=O)CCCOc2ccccc2)cc1 | . | 4.6 | . | . | .
O=c1[nH]cnc2scc(C3COc4ccccc4O3)c12 (stereo unspecified) | 2.1* | 6.5 | 0.7 | i | 2.3
COc1ccccc1-c1c(C)nn2c(N3CCCCCC3)cc(C)nc12 | 1.4 | -1.5 | -1.9 | i | -3.6
O=C(O)CCCN1C(=O)/C(=C\c2ccc(-c3cccc([N+](=O)[O-])c3)o2)SC1=S | . | 97.4* | . | . | .
Cc1[nH]nc2c1C1(C(=O)Nc3ccc([N+](=O)[O-])cc31)C(C#N)=C(N)O2 (stereo unspecified) | 1.2 | . | . | . | .
O=C1NC(=S)N/C1=C/c1ccc(OCc2cccc(C(=O)O)c2)cc1 | . | 103.1* | . | . | .
O=C(c1ccc(-c2ccccc2)cc1)N1CCN(C2CC3CCC2C3)CC1 (stereo unspecified) | . | 71.4* | . | . | .
Cc1nnc(SCC(=O)Nc2nc(-c3ccccc3)cs2)n1N | 1.1 | -1.9 | -1.5 | i | 11.8
CCOc1cc(C2c3c(n[nH]c3C)C(=O)N2c2ccc(C)cc2)ccc1O (stereo unspecified) | 1.9 | . | 1.3 | i | 27.0
CC(C)N(Cc1ccccc1)C(=O)COC(=O)c1ccc2c(c1)OCCO2 | 1.2 | 12.4 | -12.5 | i | 8.2
Cc1ccc2nc(-c3ccc(N4C(=O)C5C6c7ccccc7C(c7ccccc76)C5C4=O)cc3)sc2c1 (stereo unspecified) | . | -6.7 | . | . | .
O=C(c1ccco1)c1cn[nH]c1-c1ccc(Cl)cc1O | 2.9* | -0.8 | -2.7 | . | 9.6
O=C(CN1CCN(Cc2ccccc2F)C1=O)NCc1ccco1 | 2* | . | . | . | .
CCOC(=O)c1ccc2c(c1)C1C=CCC1C(c1ccc(F)cc1)N2 (stereo unspecified) | . | 12.1 | . | . | .
CC(/C=C/c1ccccc1)=N\N=C1\NC(=O)C(Cc2ccccc2)S1 (stereo unspecified) | . | 103.6* | . | . | .
Cc1nn(Cc2ccc(Cl)c(Cl)c2)c(C)c1NC(=O)c1cn(-c2ccccc2)nc1-c1ccccc1 | 2.7* | . | . | . | .
COc1ccc(Cn2c3nc4ccccc4nc3c3c(=O)n(Cc4ccco4)c(C)nc32)cc1 | 1.9 | 45.4 | 15.9 | i | 41.1
SMILES | PLAP act | HePTP inh | Cdc25B block | BAP1 inh | MKP-1 inh
O=C(N/N=C\c1ccccn1)C1COc2cc3ccccc3cc2O1 (stereo unspecified) | 2* | . | . | . | .
Brc1ccc(CN2CCN(Cc3ccccn3)CC2)cc1 | . | -4.3 | . | . | .
COc1ccc2nc(NC(=O)C(NS(=O)(=O)c3cccs3)C(C)C)sc2c1 (stereo unspecified) | 2.2* | 13.8 | -10.1 | i | -7.5
CC(C)C1C(C#N)(C#N)C(C#N)=C(N)C1(C)[N+](=O)[O-] (stereo unspecified) | . | -1.5 | . | . | .
CC1CCN(C(C(=O)Nc2ccc3c(c2)OCO3)c2ccccc2)CC1 (stereo unspecified) | 2.2* | 5.5 | 5.4 | i | 5.4
COc1cccc(Oc2cn[nH]c2-c2ccc(O)cc2O)c1 | 2* | -6.6 | 3.1 | i | 5.6
CC(=O)c1ccc(-n2nnnc2SCC(=O)NNC(=O)c2ccco2)cc1 | 2.2* | . | . | . | .
Cc1c(-c2cccc(Cl)c2)nc2ccccc2c1C(=O)O | . | 104.7* | . | . | .
CCn1c(N)c(C(=O)NCC2CCCO2)sc1=S (stereo unspecified) | 1 | 15.1 | 2.3 | i | -9.4
O=C(CSc1nc2ncccc2[nH]1)NCc1ccccc1 | 2.4* | 4.0 | 1.7 | i | 4.0
O=C(CSc1ncn[nH]1)Nc1ccc(S(=O)(=O)N2CCCC2)cc1 | 1.8 | . | . | . | .
O=C(CSc1nc2ccccc2[nH]1)NCc1ccccc1 | . | -0.6 | . | . | .
Cc1cc(C)c2ccc(NN)nc2c1O | 2* | . | . | . | .
COc1ccc(OC)c(N2CC(O)=C(c3nc4ccccc4s3)C2=N)c1 | 2* | . | . | . | .
CC(=O)c1cccc(NC(=O)COc2ccc(-c3ccc(C)cc3)cc2)c1 | . | -0.1 | . | . | .
CCCCN(C)C(=O)c1ccc(C(=O)N(C)CCCC)cc1 | . | -15.8 | . | . | .
CCOc1ccccc1N1CC(O)=C(c2nc3ccccc3s2)C1=N | 1 | 4.4 | -7.6 | i | 1.7
CCS(=O)(=O)N1Cc2ccccc2CC1C(=O)OCC(=O)Nc1ccc(C)cc1 (stereo unspecified) | 1 | 8.5 | -3.3 | i | 35.5
COc1ccc(C(=O)Nc2nnc(-c3ccccc3)o2)cc1OC | 2.1* | 13.9 | 10.8 | i | 1.4
CCN(CC)S(=O)(=O)c1cc(C(N)=O)ccc1Cl | . | 8.9 | . | . | .
Cc1ccc(OCCSc2nc3ccccc3[nH]2)cc1C | . | 8.9 | . | . | .
c1csc(Cc2nn3c(-c4n[nH]c5c4CCC5)nnc3s2)c1 | 2.1* | 9.1 | 0.3 | . | 7.6
CCN(CC)S(=O)(=O)c1ccc(NC(=O)c2ccccc2N(C)S(C)(=O)=O)cc1 | 2.1* | . | . | . | .
Clc1cc(Cl)c2nc3[nH]c4ccc(Br)cc4c3nc2c1 | . | 7.6 | . | . | .
COc1ccc(COC(=O)C2=C(C)NC3=C(C(=O)CCC3)C2c2coc3ccccc3c2=O)cc1 (stereo unspecified) | . | . | . | i | .
SMILES | PLAP act | HePTP inh | Cdc25B block | BAP1 inh | MKP-1 inh
CC(NC(=O)CSc1ccccn1)c1ccccc1 (stereo unspecified) | . | 5.5 | . | . | .
CN(C)C1=C(C#N)C(C2CCCCC2=O)c2c(c3ccccc3n2C)N1c1ccc([N+](=O)[O-])cc1 (stereo unspecified) | . | 103.6* | . | . | .
CC(=O)[C@H]1[C@@H]2C(=O)N(c3cccc(Cl)c3)C(=O)[C@@H]2[C@H]2c3ccccc3C=CN21 | 1.4 | 8.0 | 8.2 | . | -3.5
CCCOc1ccc(C2C(C(=O)OC)=CN(CCOC)C=C2C(=O)OC)cc1 | 2.1* | 3.7 | -16.0 | . | 8.7
CC(=O)NC1=NC(=O)/C(=C\c2ccc(-c3ccccc3C(=O)O)o2)S1 | . | 51.0* | . | . | .
COc1cccc(-n2cnnn2)c1 | 0.9 | . | . | . | .
CN(C(=O)CSc1nnc(Nc2ccccc2)s1)c1c(N)n(Cc2ccccc2)c(=O)[nH]c1=O | 2.1* | . | . | . | .
O=C1NC(=S)S/C1=C/c1ccncc1 | . | -2.7 | . | . | .
CCOC(=O)c1ccc(N=Cc2nc(-c3ccccc3)oc2O)cc1 | . | -13.7 | . | . | .
O=C(NC(NC(=S)Nc1ccc(Cl)c(Cl)c1)C(Cl)(Cl)Cl)c1cccc([N+](=O)[O-])c1 (stereo unspecified) | . | 103.7* | . | . | .
